Most compounds without a hit are left out; they make up all but 8.1% or so of the library.
SW480 rerep = DNA re-replication induction in SW480 cells; SW480 DNA re-replication, Hoechst DNA content imaging, 48 h; Potency, µM (series often up to 46.1 µM), inactives show at the highest dose re-replication activation, hits mostly activators; actives 1.8% (n = 340,000); also: % of control where 0% means no effect; nearly all actives have a fitted effect of over 55% in size
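Per well, 250 cells were exposed to pinned compound for 48 hr. Nuclear DNA was visualised with Hoechst (40 min, 37 C) and total object intensity recorded by fluorescence scanning.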
ELG1 DNA repair = inhibitors of ELG1-dependent DNA repair in HEK293T cells. HEK293T ELG1-luciferase reporter, luminescence, 16 h; DNA damage induced by 5-fluorouridine. Potency, µM (doses to about 46.1 µM), inactives show at the highest dose activity change, negative = inhibition, actives largely listed as inhibitors. actives 2.3% (n = 330,000). AID 504467; also: % is scaled to controls: 0 for no effect and ±100 for the full control effect; nearly all actives have a fitted effect of over 55% in size
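5-Fluorouridine DNA damage + compound/DMSO, 2,000 cells/well, 16 h, 37 °C/5% CO2. ONE-Glo, 30 min RT, luminescence. Readout = decrease in reporter signal.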
KB-3-1 tox = kills parental KB-3-1 adenocarcinoma cells; KB-3-1 viability, CellTiter-Glo ATP luminescence, 72 h; Potency, µM (doses to about 46.1 µM), usual class: cytotoxic; actives 1.4% (n = 400,000); AID 1347075; also: % is scaled to controls: 0 for no effect and ±100 for the full control effect; nearly all actives have a fitted effect of over 60% in size
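Viability of parental KB-3-1 cells, measured by CellTiter-Glo luminescence, followed a 72 h incubation at 37 °C with pinned compounds in phenol-red-free DMEM containing 10% FBS.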
KB-V1 cytotox = kills drug-selected multidrug resistant KB-V1 cells; KB-V1 MDR cells viability, CellTiter-Glo, 72 h; actives 3.4% (n = 400,000); Potency, µM (top dose mostly 46.1 µM), actives largely listed as cytotoxic; AID 1347076; also: % is scaled to controls: 0 for no effect and ±100 for the full control effect; nearly all actives have a fitted effect of over 60% in size
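KB-V1 MDR subline cells in DMEM (phenol-red free, 10% FBS) exposed to compounds in qHTS concentration series for 72 h at 37 degrees C. Viability read by CellTiter-Glo luminescence; concentration-effect curves fitted after normalization and correction.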
MCF10A rereplic = DNA re-replication induction in MCF 10a cells; MCF 10A DNA re-replication, Hoechst nuclear intensity, 48 h; Potency, µM (doses to about 46.1 µM), for inactives: top-dose activity, positive = re-replication, hits mostly activators; AID 624296; actives 2.9% (n = 350,000); also: % of control where 0% means no effect; nearly all actives have a fitted effect of over 50% in size
Starred values were filed as active, the others as inactive; i = inactive; ? = inconclusive; . = not tested or not shown; [ ] = dose if it differs, or a comment. Calls follow the shape of the dose curve; as a rule, active = well fitted curve in the direction sought with a large enough effect; inconclusive = small, poorly fitted or top-dose-only effect, or another doubt; inactive = no such curve, though single readings can be large; an effect the other way counts as inactive or inconclusive. Potency is read from the fitted curve at half-maximal effect.

SMILES	SW480 rerep	ELG1 DNA repair	KB-3-1 tox	KB-V1 cytotox	MCF10A rereplic
COc1ccccc1N1CCc2c(C)nc3c(OC)cccc3c21	-3%	-9%	?	21µM*	17%
CC1(C(=O)NS(=O)(=O)c2ccc(F)cc2F)CCN1C(=O)C1CCCCC1 (stereo not given)	.	.	i	i	.
Cc1ccc(N/C=C2/Sc3ccccc3NC2=O)cc1	3%	?	i	?	18µM*
C=C1C=C(C(F)(F)F)n2ncc(C(=O)NCc3ccc(F)cc3)c2N1	.	.	i	i	.
O=C1/C(=C/c2cccs2)N=C(c2cccs2)N1Nc1ccccc1	-5%[9.22 µM]	?	?	i	1%
Cc1ccc(C(=O)NCc2ccc(Cl)cc2)cc1S(=O)(=O)N1CCCCC1	3%	-1%	?	18µM*	1%
CSCCC1NC2(C(=O)Nc3c2ccc(Cl)c3C)[C@@H]2C(=O)N(C3CCCC3)C(=O)[C@H]12 (stereo not given in full)	?	?	?	4.1µM*	20%
O=C(NCc1ccc(OC(F)(F)F)cc1)c1cccc2c1C(=O)c1ccc(N3CCC(Cc4ccccc4)CC3)cc1S2(=O)=O	-2%	-6%	i	i	5.8µM*
Cc1ccc(Nc2nc(N)nc(CCl)n2)c(C)c1	21%	?	?	?	?
N#Cc1c(N)n(CCNC(=O)c2ccc(Cl)cc2)c2nc3ccccc3nc12	?	?	i	i	18µM*
O=C(CNc1ccc(C(F)(F)F)cc1)Nc1cccc(S(=O)(=O)N2CCCCC2)c1	.	.	i	i	.
Cc1nc(N2CCN(c3ccccn3)CC2)c2c(C)c(C(=O)Nc3ccc(Cl)cc3)sc2n1	-7%	8.2µM*	i	i	-8%
CCOC(=S)SSC(=S)OCC	-5%	.	.	.	-5%
C=CCNC(=S)N/N=C/c1ccc(-c2ccc(Cl)cc2Cl)o1	16µM*	.	i	i	13µM*
Cc1ccc(Nc2c(-c3ccccn3)nc3ccc(C)cn23)cc1	21µM*	?	?	?	12%
CCNC(=S)NNC(=O)c1cc(-c2cccc(OCC)c2)nc2ccccc12	-14%	?	i	i	1%
COc1ccc(-n2c(=O)c3c4c(sc3n(Cc3ccc(C)cc3C)c2=O)CCC4)c(OC)c1	.	.	i	i	.
COc1ccc(/C=N/NC(=O)c2cccc(S(=O)(=O)N3CCCC3)c2)cc1O	19%	12%	i	?	1%
CO[C@@H]1CN(C)C(=O)c2cc(NC(=O)Nc3ccc4c(c3)OCO4)ccc2OC[C@@H](C)N(C)C[C@H]1C	.	.	i	i	.
CCCCCc1c(-c2ccc(Br)cc2)ncn1CCc1ccccc1OC	.	.	?	16µM*	.
CC1=CC(C)(C)Nc2ccc(OS(=O)(=O)c3ccc(C)cc3)cc21	-6%	2%	i	15µM*	?
Cc1[nH]nc(-c2ccc(O)c(C)c2O)c1-c1cnn(-c2ccccc2)c1	0%	?	i	16µM*	77%
COc1ccc(-c2nnc3ccc(SC(C)C)nn23)cc1OC	.	.	i	21µM*	.
Cc1ccccc1N=Cc1cccc(O)c1O	6.5µM*	-16%	i	?	?
CN1CCN(c2cccc(Nc3nn4c(=O)c5ccc(C(F)(F)F)cc5nc4s3)c2)CC1	.	.	i	i	.
SMILES	SW480 rerep	ELG1 DNA repair	KB-3-1 tox	KB-V1 cytotox	MCF10A rereplic
C[C@@H]1CC=C[C@H]2[C@H]1C(=O)N(Cc1ccccc1)[C@H]2c1ccc(-c2ccoc2)cc1F	3%	7%	i	i	18µM*
Cc1ccc2nc(-c3ccccn3)c(Nc3ccccc3C)n2c1	3.7µM*	-11%	?	0.73µM*	?
COc1ccc(CCN(C)c2ncnc3sccc23)cc1OC	?	?	i	i	0.82µM*
CN(Cc1ccccn1)C(=O)c1cc(COc2ccc(F)cc2Cl)on1	.	.	i	?	.
O=C(NCc1cccnc1)C1CC(c2ccccc2Cl)=NO1 (stereo not given)	17%	-6%	i	i	?
O=C(CN1c2cccc3cccc(c23)S1(=O)=O)N1CCN(c2ccccc2)CC1	2%	0%	i	9.2µM*	9%
COc1ccc(CN2C(=O)[C@@H]3Cc4c([nH]c5ccccc45)C(C)(C)N3C2=O)cc1	-6%	.	18µM*	?	14%
NC(=S)NNc1ccnc2cc(Cl)ccc12	-14%	-6%	i	?	8%
O=C(/C=C/c1cccc([N+](=O)[O-])c1)N1CCN(c2ccc(F)cc2)CC1	17%	0%	i	21µM*	1%
CCOC(=O)c1ccc2[nH]c(CSc3nnc(-c4cccc(F)c4)n3C)cc(=O)c2c1	.	.	i	?	.
COc1cc(NC(=O)c2cccs2)c(C(=O)OCC(=O)NC(=O)NC(C)(C)C)cc1OC	-8%	6%	i	i	1%
Clc1ccc(Cn2ncc3c(NCCN4CCOCC4)ncnc32)cc1	-10%	-19%	i	21µM*	10%
COc1ccc(-c2nc3ccccc3n2Cc2ccccc2)cc1	-5%	-16%	i	i	6%
CCn1ccc2cc(S(=O)(=O)N3CCCN(C(=O)Nc4cccc(Cl)c4)CC3)ccc21	.	.	?	10µM*	.
O=[N+]([O-])c1ccc(N2CCN(S(=O)(=O)c3ccccc3)CC2)cc1	-1%	?	?	4.6µM*	?
CC12CCC(C1)C(C)(C)C2=O (stereo not given)	-10%	.	.	.	0%
O=C(NNC(=O)c1ccccc1Cl)c1ccc(-n2cncn2)c([N+](=O)[O-])c1	-4%	-2%	i	i	12%
Cc1ccccc1-c1cc(C(=O)NCc2ccc(OC(F)(F)F)cc2)n(CC2CC(c3cccnc3)=NO2)n1 (stereo not given)	-3%	18µM*	i	i	27%
Cc1nnc(SCC(=O)Nc2cccc(S(=O)(=O)N(C)c3ccccc3)c2)s1	-1%	?	i	?	-3%
O=C(Nc1ccc(-c2noc(CCc3ccccc3)n2)cc1)c1cccnc1	-4%	23µM*	?	16µM*	16µM*
O=C(N/N=C/c1ccccc1F)c1ccc(COc2ccccc2Cl)o1	-2%	-6%	i	18µM*	?
Nc1nc(-c2ccccc2)c(CCCOc2ccc(NC(=O)CBr)cc2)c(=O)[nH]1	1%	.	?	i	10%
O=C(Cc1csc2nc(-c3ccc(F)cc3)cn12)NCc1ccccc1	.	.	i	i	.
CCOC(=O)C1=C(c2ccccc2)NC(N)=NC1c1ccc(OCc2ccc(C(=O)OC)cc2)cc1 (stereo not given)	?	15%	?	?	18µM*
NC(=O)c1ccccc1NC(=O)/C=C/c1c(Cl)cccc1Cl	?	?	i	4.1µM*	?
